Measured values reported in the supplement of paper PMC8975748.
Counter-ions that a name gives are not always drawn. ± gives the standard deviation of the averaged measurements.

Assays:
[1] = tested on: Saccharomyces cerevisiae BY4741 SeMeCo community; experiment: mean cell size (pixel area) (pixels); higher = larger cells; conditions: 10 µM; 24 h; SM minimal medium
Outline: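 Drug was acoustically predosed into 384-well plates to a final 10 µM in SM medium, and each well received 70 µl of Saccharomyces cerevisiae BY4741 diluted to OD600 = 0.3 from an overnight preculture at OD600 = 1.0. This four-plasmid fluorescent community carries one fluorescent marker per plasmid, and each plasmid complements one auxotrophy. After 24 h, the cells were fixed with paraformaldehyde and imaged by automated confocal microscopy, and Harmony analysis yielded mean cell pixel area per well. Each value is averaged over 3 replicates. Same SeMeCo high-content imaging drug screen: Selleck FDA-approved drugs at 10 µM, 24 h in SM medium, 384-well plates, 3 replicates.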

[2] = tested on: Saccharomyces cerevisiae BY4741 SeMeCo community; experiment: z-score of subpopulation abundance vs DMSO median, subpopulation auxotrophic for M; higher = larger share of this subpopulation than in DMSO controls; conditions: 10 µM; 24 h; SM minimal medium; subpopulation (auxotrophy): M
Outline: (§1)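 Scoring was based on each subpopulation's abundance, expressed as a z-score against the vehicle-well median. A Saccharomyces cerevisiae BY4741 community with four plasmids, each restoring one auxotrophy and encoding a distinct fluorescent protein, was pre-grown overnight to OD600 1.0, diluted to 0.3, and added at 70 µl to 384-well plates acoustically predosed with library drugs (10 µM final). It then grew 24 h in minimal SM medium before paraformaldehyde fixation and automated confocal microscopy, with single-auxotroph fluorescent strains setting thresholds and autofluorescence correction.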

[3] = tested on: Saccharomyces cerevisiae BY4741 SeMeCo community; experiment: z-score of subpopulation abundance vs DMSO median, subpopulation auxotrophic for L; higher = larger share of this subpopulation than in DMSO controls; conditions: 10 µM; 24 h; SM minimal medium; subpopulation (auxotrophy): L
Outline: as §1

[4] = tested on: Saccharomyces cerevisiae BY4741 SeMeCo community; experiment: z-score of subpopulation abundance vs DMSO median, subpopulation auxotrophic for U; higher = larger share of this subpopulation than in DMSO controls; conditions: 10 µM; 24 h; SM minimal medium; subpopulation (auxotrophy): U
Outline: as §1

[5] = tested on: Saccharomyces cerevisiae BY4741 SeMeCo community; experiment: z-score of subpopulation abundance vs DMSO median, subpopulation auxotrophic for LU; higher = larger share of this subpopulation than in DMSO controls; conditions: 10 µM; 24 h; SM minimal medium; subpopulation (auxotrophy): LU
Outline: as §1

[6] = tested on: Saccharomyces cerevisiae BY4741 SeMeCo community; experiment: z-score of subpopulation abundance vs DMSO median, subpopulation auxotrophic for LM; higher = larger share of this subpopulation than in DMSO controls; conditions: 10 µM; 24 h; SM minimal medium; subpopulation (auxotrophy): LM
Outline: as §1

[7] = tested on: Saccharomyces cerevisiae BY4741 SeMeCo community; experiment: z-score of subpopulation abundance vs DMSO median, subpopulation auxotrophic for HM; higher = larger share of this subpopulation than in DMSO controls; conditions: 10 µM; 24 h; SM minimal medium; subpopulation (auxotrophy): HM
Outline: as §1

[8] = tested on: Saccharomyces cerevisiae BY4741 SeMeCo community; experiment: z-score of subpopulation abundance vs DMSO median, subpopulation auxotrophic for UM; higher = larger share of this subpopulation than in DMSO controls; conditions: 10 µM; 24 h; SM minimal medium; subpopulation (auxotrophy): UM
Outline: as §1

[9] = tested on: Saccharomyces cerevisiae BY4741 SeMeCo community; experiment: z-score of subpopulation abundance vs DMSO median, subpopulation auxotrophic for HL; higher = larger share of this subpopulation than in DMSO controls; conditions: 10 µM; 24 h; SM minimal medium; subpopulation (auxotrophy): HL
Outline: as §1

[10] = tested on: Saccharomyces cerevisiae BY4741 SeMeCo community; experiment: z-score of subpopulation abundance vs DMSO median, subpopulation auxotrophic for HLM; higher = larger share of this subpopulation than in DMSO controls; conditions: 10 µM; 24 h; SM minimal medium; subpopulation (auxotrophy): HLM
Outline: as §1

[11] = tested on: Saccharomyces cerevisiae BY4741 SeMeCo community; experiment: z-score of subpopulation abundance vs DMSO median, subpopulation auxotrophic for HUM; higher = larger share of this subpopulation than in DMSO controls; conditions: 10 µM; 24 h; SM minimal medium; subpopulation (auxotrophy): HUM
Outline: as §1

[12] = tested on: Saccharomyces cerevisiae BY4741 SeMeCo community; experiment: z-score of subpopulation abundance vs DMSO median, subpopulation auxotrophic for LUM; higher = larger share of this subpopulation than in DMSO controls; conditions: 10 µM; 24 h; SM minimal medium; subpopulation (auxotrophy): LUM
Outline: as §1

[13] = tested on: Saccharomyces cerevisiae BY4741 SeMeCo community; experiment: z-score of subpopulation abundance vs DMSO median, subpopulation auxotrophic for HLUM; higher = larger share of this subpopulation than in DMSO controls; conditions: 10 µM; 24 h; SM minimal medium; subpopulation (auxotrophy): HLUM
Outline: as §1

[14] = tested on: Saccharomyces cerevisiae BY4741 SeMeCo community; experiment: z-score of prototroph abundance vs DMSO median; higher = larger share of this subpopulation than in DMSO controls; conditions: 10 µM; 24 h; SM minimal medium; subpopulation (auxotrophy): Prototroph
Outline: as §1

[15] = tested on: Saccharomyces cerevisiae BY4741 SeMeCo community; experiment: z-score of subpopulation abundance vs DMSO median, subpopulation auxotrophic for H; higher = larger share of this subpopulation than in DMSO controls; conditions: 10 µM; 24 h; SM minimal medium; subpopulation (auxotrophy): H
Outline: as §1

[16] = tested on: Saccharomyces cerevisiae BY4741 SeMeCo community; experiment: z-score of subpopulation abundance vs DMSO median, subpopulation auxotrophic for HU; higher = larger share of this subpopulation than in DMSO controls; conditions: 10 µM; 24 h; SM minimal medium; subpopulation (auxotrophy): HU
Outline: as §1

[17] = tested on: Saccharomyces cerevisiae BY4741 SeMeCo community; experiment: z-score of subpopulation abundance vs DMSO median, subpopulation auxotrophic for HLU; higher = larger share of this subpopulation than in DMSO controls; conditions: 10 µM; 24 h; SM minimal medium; subpopulation (auxotrophy): HLU
Outline: as §1

## Nc1ccc(/N=N/c2ccccc2)c(N)n1 [Phenazopyridine HCl]
[1]
  mean cell size: 12.5 ± 0.25
[2]
  z-score of subpopulation abundance: 0.28
[3]
  z-score of subpopulation abundance: 0.42
[4]
  z-score of subpopulation abundance: -2.82
[5]
  z-score of subpopulation abundance: -2.56
[6]
  z-score of subpopulation abundance: 0.47
[7]
  z-score of subpopulation abundance: 0.02
[8]
  z-score of subpopulation abundance: -2.74
[9]
  z-score of subpopulation abundance: 0.92
[10]
  z-score of subpopulation abundance: 0.39
[11]
  z-score of subpopulation abundance: -1.7
[12]
  z-score of subpopulation abundance: -1.8
[13]
  z-score of subpopulation abundance: -0.54

## COc1cccc2c1C(=O)c1c(O)c3c(c(O)c1C2=O)CC(O)(C(=O)CO)CC3OC1CC(N)C(O)C(C)O1 (stereo unspecified) [Doxorubicin (Adriamycin) HCl]
[1]
  mean cell size: 13.68 ± 0.1
[14]
  z-score of prototroph abundance: -3.54
[2]
  z-score of subpopulation abundance: -6.37
[3]
  z-score of subpopulation abundance: 0.99
[4]
  z-score of subpopulation abundance: 4.2
[15]
  z-score of subpopulation abundance: 4.08
[5]
  z-score of subpopulation abundance: 8.06
[6]
  z-score of subpopulation abundance: -0.36
[7]
  z-score of subpopulation abundance: -2.19
[16]
  z-score of subpopulation abundance: 8.36
[8]
  z-score of subpopulation abundance: 0.38
[9]
  z-score of subpopulation abundance: 2.67
[10]
  z-score of subpopulation abundance: 2.16
[11]
  z-score of subpopulation abundance: 2.39
[12]
  z-score of subpopulation abundance: 4.19
[13]
  z-score of subpopulation abundance: 12.9

## CN1CCCN=C1/C=C/c1cccs1 [Pyrantel Pamoate]
[1]
  mean cell size: 12.8 ± 0.19
[14]
  z-score of prototroph abundance: 0.2
[3]
  z-score of subpopulation abundance: -0.64
[15]
  z-score of subpopulation abundance: 1.26
[6]
  z-score of subpopulation abundance: -0.65
[7]
  z-score of subpopulation abundance: 0.03
[16]
  z-score of subpopulation abundance: 0.04
[8]
  z-score of subpopulation abundance: -1.25
[9]
  z-score of subpopulation abundance: -0.22
[17]
  z-score of subpopulation abundance: 0.47
[10]
  z-score of subpopulation abundance: 0.61
[12]
  z-score of subpopulation abundance: -0.44
[13]
  z-score of subpopulation abundance: -0.17

## C[C@@H](O)[C@H]1C(=O)N2C(C(=O)O)=C([C@H]3CCCO3)S[C@H]12 [Faropenem Sodium]
[1]
  mean cell size: 12.39 ± 0.088
[2]
  z-score of subpopulation abundance: 0.61
[3]
  z-score of subpopulation abundance: -0.03
[4]
  z-score of subpopulation abundance: 1.08
[15]
  z-score of subpopulation abundance: 0.32
[5]
  z-score of subpopulation abundance: 0.29
[6]
  z-score of subpopulation abundance: -0.23
[7]
  z-score of subpopulation abundance: 0.48
[16]
  z-score of subpopulation abundance: 0.81
[8]
  z-score of subpopulation abundance: 1.27
[9]
  z-score of subpopulation abundance: 0
[10]
  z-score of subpopulation abundance: -0.7
[11]
  z-score of subpopulation abundance: 0.59
[12]
  z-score of subpopulation abundance: 0.85
[13]
  z-score of subpopulation abundance: -0.05

## Cc1ccc(O)c([C@H](CCN(C(C)C)C(C)C)c2ccccc2)c1 [Tolterodine tartrate]
[1]
  mean cell size: 12.36 ± 0.069
[14]
  z-score of prototroph abundance: -0.65
[2]
  z-score of subpopulation abundance: 0.22
[3]
  z-score of subpopulation abundance: 0.31
[15]
  z-score of subpopulation abundance: -0.19
[5]
  z-score of subpopulation abundance: -0.23
[6]
  z-score of subpopulation abundance: 1.32
[7]
  z-score of subpopulation abundance: 0.62
[16]
  z-score of subpopulation abundance: 0.88
[8]
  z-score of subpopulation abundance: 1.04
[9]
  z-score of subpopulation abundance: -0.22
[10]
  z-score of subpopulation abundance: -0.01
[11]
  z-score of subpopulation abundance: 1.13
[13]
  z-score of subpopulation abundance: -0.2

## C[N+]1(C)[C@@H]2CC[C@H]1C[C@@H](OC(=O)C(O)c1ccccc1)C2 (stereo partly specified) [Homatropine Methylbromide]
[1]
  mean cell size: 12.4 ± 0.32
[14]
  z-score of prototroph abundance: 0.29
[2]
  z-score of subpopulation abundance: -0.38
[3]
  z-score of subpopulation abundance: -0.63
[4]
  z-score of subpopulation abundance: 0.46
[15]
  z-score of subpopulation abundance: -1.04
[5]
  z-score of subpopulation abundance: 0.06
[7]
  z-score of subpopulation abundance: -0.7
[16]
  z-score of subpopulation abundance: 0.05
[8]
  z-score of subpopulation abundance: 0.8
[9]
  z-score of subpopulation abundance: -0.55
[10]
  z-score of subpopulation abundance: -0.66
[12]
  z-score of subpopulation abundance: -0.14
[13]
  z-score of subpopulation abundance: -0.38

## CCCCCOc1ccccc1/C(=C\SC)n1ccnc1 [Neticonazole Hydrochloride]
[1]
  mean cell size: 11.8 ± 0.13
[14]
  z-score of prototroph abundance: -8.79
[2]
  z-score of subpopulation abundance: -1.87
[3]
  z-score of subpopulation abundance: -1.5
[4]
  z-score of subpopulation abundance: -1.45
[5]
  z-score of subpopulation abundance: -2.84
[7]
  z-score of subpopulation abundance: 3.53
[8]
  z-score of subpopulation abundance: 14.5
[9]
  z-score of subpopulation abundance: 4.4
[10]
  z-score of subpopulation abundance: 23.8
[12]
  z-score of subpopulation abundance: 3.33
